Cardio protect = myocardial damage modulation in H9c2 cells. H9c2 cardiomyocytes, H2O2 injury protection, ATPLite, 2 h. protection from H2O2 cell death, % at 20 µM. 0.63% of 360,000 active. AID 588492;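 active means compounds giving at least 50% protection of heart cells from peroxide-induced death in the single-dose screen, raw or plate-pattern-corrected value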;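 further: 0% = DMSO wells with peroxide and 100% = DMSO wells without peroxide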
CRFR2-BP ag = agonists of human CRF-binding protein/CRF-R2 receptor complex | 0.46% of 350,000 active | activation, % at 13.2 µM | HEK293 CRF-R2/CRF-BP, calcium dye fluorescence (FLIPR); percent of saturating CRF peptide response;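 active means activation of at least 50%, plus an integration ratio under a set limit after plate pattern correction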;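 further: plate controls were neutral control wells without compound for no effect and CRF at EC100 for full effect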
SKN-1 block = inhibitors of C. elegans SKN-1; inhibition, % at 21.8 µM; C. elegans VP596 Pgst-4::GFP/RFP ratio, acrylamide-induced, 24 h; 0.49% of 360,000 active; AID 624304;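 active means interference check ratio from 0.5 to 1.5 plus GFP to RFP signal ratio inhibition reaching or exceeding a fixed threshold, cut at about 30% in these data, passing the limit was not always enough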
TAG inh = reduces triacylglycerol accumulation in H9c2 cells; Nile Red lipid (TAG) fluorescence; cells loaded with 200 µM oleic acid; inhibition, % at 12.5 µM; 0.66% of 230,000 active; AID 651582;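 active means pattern-corrected inhibition of lipid staining of at least 50% with the nuclear-stain viability signal not falling by more than 50%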;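 further: 0% = DMSO wells and 100% = triacsin C control wells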
CRFBP-R2 block = blocks CRF-induced signaling of the CRF-BP/CRF-R2 complex; AID 588475; 0.59% of 350,000 active; inhibition, % at 11.8 µM; HEK293 CRF-R2/CRF-BP, CRF-induced calcium fluorescence;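 active means inhibition of the ligand-induced calcium signal above about 50% at the single tested concentration, limit read from the data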
iPSC survival up = increases survival of single human iPS cells; hiPSC single-cell survival, ATPlite luminescence; 100% = ROCK inhibitor wells, 0% = DMSO; survival enhancement, % at 20 µM; 0.044% of 360,000 active; in the data active means survival enhancement above about 18%;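 further: cells exposed to compounds for 16 hours before the ATP read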
Starred values were filed as active, the others as inactive; nt = no result shown. Sampled rows, rich in hits. Any-hit rate of the full collection: about 2.5%.

SMILES	Cardio protect	CRFR2-BP ag	SKN-1 block	TAG inh	CRFBP-R2 block	iPSC survival up
O=C(CSc1nc(Nc2ccccc2)nc(N2CCOCC2)n1)N1CCc2ccccc21	4	2	-5	nt	10	4
Cc1cc(C)n(CCC(=O)N=Nc2c(O)[nH]c3ccccc23)n1	0	-1	-12	1	11	1
CCC1=NN2C(=N)/C(=C\c3cccn3-c3c(C)cccc3C)C(=O)N=C2S1	-3	-2	10	nt	-26	7
Cn1c(=O)c2[nH]c(NN=Cc3ccccc3)nc2n(C)c1=O	16	-6	13	0	9	2
CCOC(=O)[C@]12CCC=C1N(Cc1ccc3c(c1)OCO3)C(=O)[C@H](CC(=O)NCc1ccc(C)o1)C2	nt	nt	1	nt	nt	0
COC(=O)c1cccc(CC2(C)C(=O)Nc3ccc(OC(F)(F)F)cc32)c1 (stereo unspecified)	-5	nt	37*	12	nt	-3
Cc1c(Cl)cccc1N=c1c([N+](=O)[O-])nn(-c2ccccc2)n1O	-5	0	52*	nt	10	6
O=c1[nH][nH]c2c1[C@H](c1ccc(Cl)cc1)O[C@H](C1CC1)C2	nt	nt	-11	nt	nt	2
Cc1c(C(=O)OCC(C)C)[nH]c2c1C(=O)CC(c1ccco1)C2 (stereo unspecified)	-18	-3	-20	nt	-36	0
O=C(CCc1nc2ccccc2c(=O)[nH]1)Nc1ccc(F)cc1	62*	-1	6	nt	14	1
O=C(Nc1ccccc1N1CCCCC1)c1ncoc1-c1cccc(F)c1	-8	2	-18	30	-14	0
O=C1NC[C@@H](CCCCN2C[C@H](Cc3ccc(O)cc3)N(CCc3ccc(O)cc3)C(=O)C2=O)N(CCc2ccccc2)C1=O	nt	nt	15	nt	nt	0
CN(C)c1ccc(/C=C(\C#N)C(=O)c2ccccc2)cc1	-17	212*	22	nt	-189	0
CC(=O)C1CN(S(=O)(=O)c2ccc(C)cc2)C(c2ccccc2)CC1C (stereo unspecified)	nt	nt	8	nt	nt	nt
O=C(NN=Cc1ccc(O)cc1O)c1ccccc1NS(=O)(=O)c1cccs1	51*	-4	-9	2	-10	0
CN1CC=C2C(C#N)=C(N)C(C#N)(C#N)[C@H](c3cccs3)[C@H]2C1	5	53*	-4	4	-67	0
O=S1(=O)CC(N2CC=CC2)CN1Cc1cn(Cc2cccc(C(F)(F)F)c2)nn1 (stereo unspecified)	nt	nt	5	nt	nt	1
COCCN(C(=O)CCC(=O)Nc1cc(C)on1)C(C(=O)NC1CCCC1)c1ccc(C(C)C)cc1 (stereo unspecified)	-1	1	-1	nt	-1	0
CC[C@@]1(O)C(=O)OCc2c1cc1n(c2=O)Cc2cc3c(CN(C)C)c(O)ccc3nc2-1	10	231*	-24	-3	-242	-3
COC(=O)c1ccc(COC(=O)CCc2nc(-c3ccccc3)c(-c3ccccc3)o2)cc1	-4	10	10	nt	41	-1
CC(C)NC(=O)C1(C)CSCC(=O)N1Cc1ccco1 (stereo unspecified)	nt	nt	13	nt	nt	nt
Cc1nnc(SCCn2c(N3CC(C)CC(C)C3)nc3c2c(=O)n(C)c(=O)n3C)s1 (stereo unspecified)	-1	-1	41*	nt	23	-2
CNc1ncnc2c1ncn2[C@H]1CN(Cc2ccc(F)cc2)C[C@@H](CO)O1	13	nt	-11	7	nt	4
CCOc1ccc(Cl)cc1S(=O)(=O)n1nnc2ccccc21	-9	3	16	24	107*	-1
CCCCc1c(Cc2cccc(F)c2)ncn1CCc1ccccc1OC	nt	nt	22	nt	nt	0
SMILES	Cardio protect	CRFR2-BP ag	SKN-1 block	TAG inh	CRFBP-R2 block	iPSC survival up
Cc1cn([C@H]2C[C@H](O)[C@@H](/C=C/C(=O)NCCc3cccs3)O2)c(=O)[nH]c1=O	2	nt	9	nt	nt	3
CCOc1cc2c(cc1O)C(=NOC)CC1C2CCC2(C)C(O)CCC12 (stereo unspecified)	6	-3	10	40	-35	0
O=C(NNC(=O)c1ccccc1OCc1ccccc1Cl)c1csc(N2CCOCC2)n1	52*	0	1	4	3	0
Cc1ccc(N=C2NC(=O)/C(=C\c3ccc(C)s3)S2)cc1	-10	3	38*	-12	-11	0
COc1cc(/C=C(\C#N)C(=O)c2ccc(O)c(O)c2)cc(I)c1O	62*	188*	5	-13	-215	0
Cc1ccc2sc(N(CCCN(C)C)C(=O)c3ccc(Br)s3)nc2c1C	-15	5	-5	23	-20	-1
Cc1ccc(NC(=O)COc2cccc(-n3cnnn3)c2)cc1[N+](=O)[O-]	8	-1	11	nt	15	0
O=C(Cn1cc[n+](CC(=O)c2ccccc2)c1)c1ccccc1	-8	0	-7	-4	31	0
Cc1ccccc1C(=O)NNC(=S)NC(=O)c1ccc(Cl)cc1Cl	26	158*	6	nt	-62	-1
O=C(CCc1nc2ccccc2c(=O)[nH]1)NNC(=O)c1ccc(F)cc1	78*	0	5	12	1	-1
COc1ccc(NC(=O)N(C)C[C@H]2Oc3c(NC(=O)Nc4ccc(C(F)(F)F)cc4)cccc3C(=O)N([C@H](C)CO)C[C@@H]2C)cc1	59*	6	6	-32	-20	3
c1ccc(Cn2nnnc2C(c2ccccc2)N2CCN(c3nc4ccccc4s3)CC2)cc1 (stereo unspecified)	2	6	13	nt	-6	8
CC(=O)N/N=C/c1cc(C(C)C)cc(/C=N/NC(C)=O)c1O	30	92*	4	3	-47	1
CCN(C(=O)CCc1nnc2ccc(N3CCC4(CC3)OCCO4)nn12)c1ccccc1	2	0	-1	nt	52*	1
CCCCCCCCN1C(=O)[C@H](CC(=O)NCCCC)C[C@@]2(C(=O)OC)CCCCC=C12	nt	nt	-6	nt	nt	0
COc1ccc(-c2cc(=O)oc3cc(OCC(=O)N(C)C)ccc23)cc1	8	0	37*	nt	4	0
CCN1CCN(c2c(/C=C3\SC(=S)N(Cc4ccco4)C3=O)c(C)c(C#N)c(=O)n2C)CC1	-1	90*	7	14	-95	0
O=C(O)c1ccc(COc2ccccc2C=C2C(=O)c3ccccc3C2=O)cc1	14	-1	-1	nt	81*	-2
S=C(NN=C(c1ccccc1)c1ccccn1)N(Cc1ccccn1)Cc1ccccn1	34	-4	10	62*	-1	-2
O=C1CC(c2ccccc2)SC(N(c2ccccc2)c2ccccc2)=N1 (stereo unspecified)	2	-3	8	-8	56*	-2
CC(=O)Nc1c([N+](=O)[O-])cc2c3c(cccc13)CC2	-2	nt	12	nt	nt	0
O=C(NOCc1cscn1)Nc1ccccc1	-1	5	-10	0	3	0
COc1ccc(N=Cc2ccccc2O)cc1	11	1	-3	-6	7	0
Cc1ccc(N=C/C(C(=O)C(F)(F)F)=C(\O)c2ccco2)cc1Cl	-12	-1	57*	nt	-28	-2
